The list is not random: actives were taken first. Their share in the collection is about 2.3%.
YB-1 expression = YB-1 expression inhibition; delta delta Cp (YB-1 minus CDIP) (test concentration not listed); U2OS, qRT-PCR YB-1 vs CDIP delta delta Cp, 16 h; active compounds read high; zero = DMSO, each unit about twofold; AID 434959; 30,000 compounds, 0.37% hits;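 active = delta delta Cp rounded down to an integer at or above 3, about 3 SD of DMSO wells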;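 also: higher means less YB-1 transcript or more CDIP transcript relative to DMSO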
PD-1 reversal = reversal of PD-1 mediated T-cell inhibition. primary human CD4 T cells, PD-L1 beads, CellTiter-Glo 96 h. activation, % (no concentration beside the values). 29,000 tested, under 10 active; call rule not given here
ROS inducer = raises reactive oxygen species in U2OS cancer cells; U2OS ROS induction, H2DCF-DA fluorescence; ROS induction (% of piperlongumine), % at 10 µM; 46,000 compounds, 2% hits; AID 624156; in the data active = ROS induction above about 79%, passing the limit was not always enough
Each line names hits and unclear results; the compound was inactive in the other large screens.

O=C(NCc1ccccc1)[C@@]1(CCS(=O)(=O)c2ccccc2)N=C(c2ccc(OCCCO)cc2)O[C@H]1c1ccccc1	ROS inducer 78 (no result: PD-1 reversal)
COCCOC(=O)N1C(=O)[C@@]2(c3cc(C#CCCO)ccc31)[C@H](C(=O)N1CCc3cc(OC)c(OC)cc3C1)[C@H]1C(=O)O[C@H](c3ccccc3)[C@H](c3ccccc3)N1[C@@H]2c1ccccc1OCCO	none (no result: PD-1 reversal)
O=C(CCCCc1cccs1)Nc1ccccc1F	none (no result: YB-1 expression, PD-1 reversal)
C[C@H](CO)N1C[C@H](C)[C@@H](CN(C)Cc2ccc(C(=O)Nc3ccccc3N)cc2)Oc2c(NC(=O)Nc3ccccc3)cccc2C1=O	none
C[C@@H]1CCCCO[C@@H](CN(C)C(=O)Cc2ccccc2)[C@@H](C)CN([C@H](C)CO)C(=O)c2cc(NC(=O)NC3CCCCC3)ccc2O1	ROS inducer 143
C[C@@H]1CN([C@H](C)CO)C(=O)c2cccc(NC(=O)Nc3ccccc3)c2O[C@@H]1CN(C)Cc1ccc(Oc2ccccc2)cc1	none
C[C@H]1CN([C@@H](C)CO)C(=O)CCCn2nncc2CO[C@@H]1CN(C)CC1CC1	none (no result: PD-1 reversal)
C[C@H](CO)N1C[C@H](C)[C@H](CN(C)C(=O)Nc2ccc(C(F)(F)F)cc2)Oc2ccc(NC(=O)NC3CCCCC3)cc2C1=O	ROS inducer 99
Cc1nnc(Sc2cc(C(=O)NCCN(C)Cc3ccccc3)c3ccccc3n2)s1	none (no result: YB-1 expression, PD-1 reversal)
O=C1CCCC2=C1C(c1ccccc1Cl)N=C(Nc1nc3ccccc3s1)N2 (stereo not given)	ROS inducer 178
O=C(CCCCCCC(=O)Nc1ccccc1O)N/N=C/c1cc2c(cc1Br)OCO2	none (no result: PD-1 reversal)
O=C1O[C@@H](c2ccccc2)[C@@H](c2ccccc2)N2[C@@H](c3ccccc3OCCO)[C@]3(C(=O)Nc4ccc(C#CC5(O)CCCCCC5)cc43)[C@@H](C(=O)NC[C@H](O)c3ccccc3)[C@H]12	none (no result: PD-1 reversal)
C=CCn1c(SCC(=O)c2ccccc2)nnc1-c1sc2nc(C)cc(C)c2c1N	none
C[C@@H]1CN([C@@H](C)CO)C(=O)Cc2cc(NS(=O)(=O)c3cccs3)ccc2O[C@@H]1CN(C)Cc1ccc(-c2ccccc2)cc1	none (no result: PD-1 reversal)
CCOC(=O)CN1C(=O)S/C(=C/c2ccc3c(c2)n(C)c(=O)n3C)C1=O	none (no result: YB-1 expression, PD-1 reversal)
CCOC(=O)CSc1ncnc2scc(-c3ccc(Cl)cc3)c12	none (no result: YB-1 expression)
C[C@H](CO)N1C[C@H](C)[C@H](CN(C)CC2CC2)Oc2ccc(NC(=O)C3CC3)cc2C1=O	none
O=C(O)c1ccccc1C(=O)N1CCc2ccccc21	none (no result: YB-1 expression, PD-1 reversal)
C[C@H](CO)N1C[C@H](C)[C@@H](CN(C)Cc2ccc(Oc3ccccc3)cc2)Oc2ccc(NC(=O)C3CCCCC3)cc2C1=O	ROS inducer 83.8
COc1ccc(-n2c(Cn3ncc4ccccc4c3=O)n[nH]c2=S)cc1	none (no result: YB-1 expression)
CCc1ccccc1NC(=O)CCn1c(=O)c2cccn2c2ccccc21	none (no result: YB-1 expression, PD-1 reversal)
CC1(C)CC(NC(=O)C(=O)NCC2COc3ccccc3O2)CC(C)(C)N1 (stereo not given)	none (no result: YB-1 expression)
COC(=O)Cc1nc(-c2ccc(F)cc2)sc1C	none (no result: YB-1 expression, PD-1 reversal)
CC(=O)N1Cc2ccccc2C[C@]2(N=C(c3ccc(OCCCO)cc3)O[C@@H]2c2ccccc2)C1=O	none (no result: PD-1 reversal)
C[C@@H]1CCCCO[C@@H](CN(C)C(=O)Nc2cccc3ccccc23)[C@@H](C)CN([C@H](C)CO)C(=O)c2cc(NS(=O)(=O)c3ccc(Cl)cc3)ccc2O1	ROS inducer 107 (no result: PD-1 reversal)
Cc1ccc2nc(C(F)(F)F)cc(N3CCN(/C=C(/C#N)S(=O)(=O)c4ccccn4)CC3)c2c1	ROS inducer 93 (no result: YB-1 expression, PD-1 reversal)
C[C@H]1CC[C@@H]2[C@@H](C(=O)c3c(O)c([C@]4(O)CC[C@@H](O)[C@H]5O[C@H]54)cn(O)c3=O)[C@@H](C)C=C[C@H]2C1	none
Cc1ccc(C)c(NC(=O)c2ccc(OCC(=O)Nc3cccc(Cl)c3)cc2)c1	none (no result: YB-1 expression)
O=C(CSc1ccccn1)Nc1ccccn1	none
COc1ccc([N+](=O)[O-])cc1NC(=O)C1(c2ccc(OC)c(OC)c2)CCCCC1	ROS inducer 149 (no result: YB-1 expression)
COc1ccc(Br)cc1S(=O)(=O)N1CCN(Cc2ccc3c(c2)OCO3)CC1	none (no result: YB-1 expression, PD-1 reversal)
CCOC(=O)c1sc(C)c2c(=O)[nH]c(-c3ccccc3)nc12	none (no result: YB-1 expression, PD-1 reversal)
